Assay results from PubChem BioAssay AID1159580 (chemical genetic matrix, 2015).
Values joined by “and” are separate entries in the source; they are usually repeats but may differ in a detail not shown here. Identical values can stand only once. In all, about 5,500 compounds went through this assay and about 2,000 (36%) were called active. Inconclusive results (about 18%) are left out. No stated cut-off is given here; in the data, active means normalized growth mostly below about 0.91 (no sharp cut-off); inconclusive means no clear call, values can overlap the other calls; inactive means mostly above about 0.92. Some of the results follow.

Assay: chemical genetic growth profiling, strain panel (AID 1159580);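 further: tested at 20 µM; growth read once vehicle control cultures reached saturation at 30 °C; 1 = growth at the plate median or of vehicle wells; lower values mean less growth of the strain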
Conditions: S. cerevisiae deletion strains, growth OD

Measured: normalized growth

CC[C@H]1CN2CCc3cc(OC)c(OC)cc3C2C[C@@H]1CC1NCCc2cc(OC)c(OC)cc21 (some centres undefined)
inactive: locus YAL021C, strain ccr4, hits give low values 0.988 | locus YAL026C, strain drs2, hits give low values 0.989 | locus YAL030W, strain snc1, hits give low values 0.983 | locus YBL061C, strain skt5, hits give low values 1 | locus YBR009C, strain hhf1, hits give low values 0.971 | locus YBR021W, strain FUR4, hits give low values 1.02 | locus YBR023C, strain chs3, hits give low values 0.987 | locus YBR171W, strain sec66, hits give low values 0.996 | locus YBR229C, strain ROT2, hits give low values 0.997 | locus YBR231C, strain swc5, hits give low values 0.993 | locus YBR279W, strain paf1, hits give low values 0.979 | locus YCL011C, strain gbp2, hits give low values 0.983 | locus YCL016C, strain dcc1, hits give low values 0.996 | locus YCL029C, strain bik1, hits give low values 0.989 | locus YCL069W, strain vba3, hits give low values 0.98 | locus YCR088W, strain abp1, hits give low values 0.995 | locus YDL005C, strain med2, hits give low values 0.988 | locus YDL035C, strain GPR1, hits give low values 1.01 | locus YDL040C, strain nat1, hits give low values 0.965 | locus YDL074C, strain BRE1, hits give low values 1 | locus YDL101C, strain DUN1, hits give low values 1.01 | locus YDL134C, strain PPH21, hits give low values 1 | locus YDL185W, strain tfp1, hits give low values 1 | locus YDL192W, strain arf1, hits give low values 0.987 | locus YDR001C, strain nth1, hits give low values 0.982 | locus YDR069C, strain doa4, hits give low values 0.946 | locus YDR101C, strain arx1, hits give low values 0.988 | locus YDR137W, strain rgp1, hits give low values 0.961 | locus YDR150W, strain NUM1, hits give low values 1.02 | locus YDR159W, strain sac3, hits give low values 0.899 | locus YDR162C, strain NBP2, hits give low values 1.03 | locus YDR195W, strain ref2 0.914 | locus YDR297W, strain sur2, hits give low values 0.979 | locus YDR318W, strain mcm21, hits give low values 1.01 | locus YDR334W, strain swr1, hits give low values 0.929 | locus YDR335W, strain msn5, hits give low values 0.974 | locus YDR388W, hits give low values 0.994 | locus YDR392W, strain spt3, hits give low values 0.917 | locus YDR502C, strain sam2, hits give low values 0.971 | locus YEL003W, strain gim4, hits give low values 0.979 | locus YEL037C, strain rad23, hits give low values 0.968 | locus YEL061C, strain CIN8 (second series), hits give low values 0.978 | locus YEL061C, strain CIN8, hits give low values 1.01 | locus YER015W, strain faa2, hits give low values 0.979 | locus YER016W, strain bim1, hits give low values 1.04 | locus YER110C, hits give low values 0.996 | locus YER111C, strain swi4, hits give low values 0.973 | locus YER155C, strain BEM2 (second series), hits give low values 0.962 | locus YER155C, strain BEM2, hits give low values 1.01 | locus YER167W, strain BCK2, hits give low values 1.01 | locus YFR010W, strain ubp6, hits give low values 0.956 | locus YGL078C, strain dbp3, hits give low values 0.986 | locus YGL086W, strain mad1, hits give low values 0.968 | locus YGL167C, strain pmr1, hits give low values 0.96 | locus YGL173C, strain kem1, hits give low values 0.962 | locus YGL227W, strain vid30, hits give low values 0.983 | locus YGL240W, strain doc1, hits give low values 0.945 | locus YGL248W, strain PDE1, hits give low values 1.02 | locus YGL253W, strain hxk2, hits give low values 0.95 | locus YGR078C, strain PAC10, hits give low values 1.02 | locus YGR135W, strain pre9, hits give low values 1.01 | locus YGR252W, strain gcn5, hits give low values 1 | locus YHR013C, strain ard1, hits give low values 0.941 | locus YHR027C, strain rpn1, hits give low values 0.985 | locus YHR030C, strain SLT2, hits give low values 1.01 and 1.04 | locus YHR079C, strain IRE1 (second series), hits give low values 1 | locus YHR079C, strain IRE1, hits give low values 1.12 | locus YHR094C, strain hxt1, hits give low values 0.997 | locus YHR129C, strain ARP1, hits give low values 1.01 | locus YHR142W, strain chs7, hits give low values 0.972 | locus YHR200W, strain rpn10, hits give low values 1.01 | locus YIL066C, strain RNR3, hits give low values 0.993 | locus YIL073C, strain SPO22, hits give low values 1.02 | locus YIL125W, strain kgd1, hits give low values 0.995 | locus YIR030C, strain dcg1, hits give low values 0.994 | locus YJL092W, strain hpr5, hits give low values 0.987 | locus YJL095W, strain BCK1 (second series), hits give low values 0.977 | locus YJL095W, strain BCK1, hits give low values 1.04 and 1.05 | locus YJL115W, strain asf1, hits give low values 0.962 | locus YJL129C, strain trk1, hits give low values 0.983 | locus YJL134W, strain LCB3, hits give low values 1.01 | locus YJL154C, strain vps35, hits give low values 0.979 | locus YJL164C, strain tpk1, hits give low values 0.978 | locus YJL166W, strain qcr8, hits give low values 0.962 | locus YJL168C, strain set2, hits give low values 1 | locus YJL187C, strain SWE1 (second series), hits give low values 1.02 | locus YJL187C, strain SWE1, hits give low values 0.979 | locus YJR043C, strain POL32, hits give low values 1.02 | locus YJR066W, strain TOR1, hits give low values 0.996 | locus YKL068W, hits give low values 1.01 | locus YKL085W, strain MDH1 (second series), hits give low values 1.02 | locus YKL085W, strain MDH1, hits give low values 1.02 | locus YKL160W, strain elf1, hits give low values 1.01 | locus YKR001C, strain vps1, hits give low values 1 | locus YKR026C, strain gcn3, hits give low values 0.986 | locus YKR091W, strain srl3, hits give low values 0.987 | locus YLL001W, strain dnm1, hits give low values 0.985 | locus YLL026W, hits give low values 0.992 | locus YLL041C, strain sdh2, hits give low values 0.989 | locus YLR027C, strain aat2, hits give low values 0.989 | locus YLR039C, strain RIC1, hits give low values 1.01 | locus YLR058C, strain SHM2, hits give low values 1.01 | locus YLR102C, strain apc9, hits give low values 0.999 | locus YLR113W, strain HOG1, hits give low values 1.06 | locus YLR221C, strain rsa3, hits give low values 0.984 | locus YLR258W, strain gsy2, hits give low values 0.985 | locus YLR262C, strain YPT6 (second series), hits give low values 0.978 | locus YLR262C, strain YPT6, hits give low values 1.06 | locus YLR268W, strain sec22, hits give low values 0.98 | locus YLR320W, strain mms22, hits give low values 0.948 | locus YLR330W, strain CHS5, hits give low values 1.01 | locus YLR342W, strain FKS1 (second series), hits give low values 0.987 | locus YLR342W, strain FKS1, hits give low values 1 | locus YLR357W, strain rsc2, hits give low values 0.967 | locus YLR370C, strain arc18, hits give low values 0.98 | locus YLR371W, strain rom2, hits give low values 0.994 | locus YLR384C, strain iki3, hits give low values 0.972 | locus YLR418C, strain cdc73, hits give low values 0.997 | locus YML016C, strain PPZ1, hits give low values 1.01 | locus YML032C, strain rad52, hits give low values 1.01 | locus YML120C, strain ndi1, hits give low values 0.977 | locus YML124C, strain tub3, hits give low values 0.994 | locus YMR058W, strain fet3, hits give low values 0.986 | locus YMR078C, strain ctf18, hits give low values 0.996 | locus YMR125W, strain sto1, hits give low values 0.975 | locus YMR129W, hits give low values 0.97 | locus YMR205C, strain PFK2, hits give low values 0.935 | locus YMR223W, strain ubp8, hits give low values 1.02 | locus YMR231W, strain pep5, hits give low values 0.979 | locus YMR263W, strain SAP30, hits give low values 1.02 | locus YMR307W, strain GAS1, hits give low values 1.08 | locus YNL067W, strain RPL9B, hits give low values 1.01 | locus YNL071W, strain lat1, hits give low values 0.956 | locus YNL128W, strain TEP1, hits give low values 1.01 | locus YNL183C, strain NPR1, hits give low values 1 | locus YNL209W, strain ssb2, hits give low values 0.99 | locus YNL233W, strain BNI4, hits give low values 1.01 | locus YNL248C, strain rpa49, hits give low values 0.961 | locus YNL250W, strain rad50, hits give low values 1.01 | locus YNL271C, strain bni1, hits give low values 0.998 | locus YNL298W, strain CLA4, hits give low values 1 | locus YNL307C, strain MCK1, hits give low values 0.997 | locus YNL322C, strain KRE1 (second series), hits give low values 0.983 | locus YNR049C, strain mso1, hits give low values 0.967 | locus YNR052C, strain pop2, hits give low values 1 | locus YOL006C, strain TOP1, hits give low values 1.03 | locus YOL012C, strain htz1 1.06 | locus YOL147C, strain pex11, hits give low values 0.994 | locus YOR001W, strain rrp6, hits give low values 0.98 | locus YOR061W, strain CKA2, hits give low values 1.02 | locus YOR069W, strain VPS5, hits give low values 1.01 | locus YOR070C, strain gyp1, hits give low values 1 | locus YOR080W, strain dia2, hits give low values 0.926 | locus YOR083W, strain WHI5, hits give low values 0.987 | locus YOR106W, strain vam3, hits give low values 1.01 | locus YOR136W, strain idh2, hits give low values 0.988 | locus YOR144C, strain elg1, hits give low values 1 | locus YOR184W, strain ser1, hits give low values 0.987 | locus YOR231W, strain MKK1, hits give low values 1.05 | locus YOR265W, strain rbl2, hits give low values 0.993 | locus YOR270C, strain vph1, hits give low values 0.958 | locus YOR290C, strain snf2, hits give low values 0.995 | locus YOR316C, strain cot1, hits give low values 0.992 | locus YPL051W, strain arl3, hits give low values 1.01 | locus YPL078C, strain atp4, hits give low values 1 | locus YPL106C, strain sse1, hits give low values 0.943 | locus YPL240C, strain hsp82, hits give low values 0.991 | locus YPL241C, strain CIN2, hits give low values 1.01 | locus YPL256C, strain CLN2, hits give low values 1.07 | locus YPR119W, strain clb2, hits give low values 1 | locus YPR141C, strain kar3, hits give low values 1 | locus YPR163C, strain tif3, hits give low values 0.985 | locus YPR167C, strain met16, hits give low values 1 | strain wtn01, hits give low values 0.96
